This is a sample that favours compounds with a hit; in the whole collection about 1.4% have one here.
Polio RdRp inh = inhibitors of poliovirus RNA polymerase binding and polymerization. P03300. AID 588519. 150,000 compounds, 0.66% hits. poliovirus polymerase elongation, fluorescence polarization; active compounds read low. % elongation, % (compound at 16.7 µg/mL); in the data active = % elongation below about 90%
MbtI inh = blocks the Mycobacterium tuberculosis siderophore enzyme MbtI. purified MbtI enzyme, fluorescence intensity read-out. 100,000 compounds, 0.89% hits. AID 493033. P9WFX0. inhibition, % (no concentration beside the values); in the data active = inhibition mostly above about 56%, no sharp cut-off; inactive = mostly below about 77%
Target sequence (P9WFX0 whole entry, looked up): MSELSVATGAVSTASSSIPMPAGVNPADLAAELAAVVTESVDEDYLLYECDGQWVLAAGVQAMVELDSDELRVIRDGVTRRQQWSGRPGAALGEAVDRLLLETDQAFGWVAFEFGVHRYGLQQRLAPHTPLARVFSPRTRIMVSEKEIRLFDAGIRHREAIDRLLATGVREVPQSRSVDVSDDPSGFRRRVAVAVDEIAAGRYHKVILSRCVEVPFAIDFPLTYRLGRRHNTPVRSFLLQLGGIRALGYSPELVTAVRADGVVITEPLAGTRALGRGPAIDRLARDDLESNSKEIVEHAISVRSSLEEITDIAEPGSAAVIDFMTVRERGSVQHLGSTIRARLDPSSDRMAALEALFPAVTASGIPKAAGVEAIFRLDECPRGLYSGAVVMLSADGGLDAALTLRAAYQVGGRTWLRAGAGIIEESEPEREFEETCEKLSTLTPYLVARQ
MenB inh = blocks the Mycobacterium tuberculosis MenB enzyme. MenB enzyme assay, absorbance read-out. AID 540299. 100,000 compounds, 0.43% hits. inhibition, % (concentration not given with the values). P9WNP5; in the data active = inhibition above about 21%, passing the limit was not always enough
* hit, by the source's call.

Results for O=C1C(c2ccncc2)=C(O)c2ccccc21 ?
Polio RdRp inh: 101; MbtI inh: 23; MenB inh: -124

Results for Nc1ncc(N=Nc2cc(C(=O)O)cc(C(=O)O)c2)s1 ?
Polio RdRp inh: 82*; MbtI inh: 19; MenB inh: -273

Results for COc1cccc(N(Cc2nnc3n2CCCCC3)C(=O)Nc2ccccc2)c1 ?
Polio RdRp inh: 114

Results for Cc1ccccc1N=C1SCCCN1C(=O)c1ccc2c(c1)OCO2 ?
Polio RdRp inh: 106; MbtI inh: -8; MenB inh: -2

What do the screens show for `Cc1ccc(C)n1-c1c(C)n(C)n(-c2ccccc2)c1=O`?
Polio RdRp inh: 103; MbtI inh: -1; MenB inh: 0

What do the screens show for `Cc1sc2nc(NCCO)[nH]c(=O)c2c1C`?
Polio RdRp inh: 101; MbtI inh: 5; MenB inh: -7

Results for O=c1cc(NCCc2ccccc2)c2ccccc2o1 ?
Polio RdRp inh: 103; MbtI inh: 22; MenB inh: 33*

How did O=c1[nH]sc2ccccc12 do in these assays?
Polio RdRp inh: 98; MbtI inh: 105; MenB inh: 51*

Results for O=C(COC(=O)c1ccccc1NCc1ccco1)c1ccc2[nH]c(=O)[nH]c2c1 ?
Polio RdRp inh: 44*; MbtI inh: -196; MenB inh: 1

Results for N#CCc1nc(-c2ccc(C(F)(F)F)cc2)n[nH]1 ?
Polio RdRp inh: 102; MbtI inh: 46; MenB inh: -13

What do the screens show for `CCC(=O)NCCCc1nc2ccccc2n1Cc1ccccc1`?
Polio RdRp inh: 102; MbtI inh: -10; MenB inh: -15

What do the screens show for `c1ccc(-n2nnnc2SCCSc2nnnn2-c2ccccc2)cc1`?
MbtI inh: -7

Results for O=C(N=Nc1c(O)[nH]c2cc3c(cc12)OCCCO3)C1CCCCC1 ?
Polio RdRp inh: 99; MbtI inh: 3; MenB inh: -5

Results for Cn1c(=O)c2c(ncn2C)n(C)c1=O ?
Polio RdRp inh: 100; MbtI inh: -29; MenB inh: 4

Results for N/C(=N\O)c1ccccn1 ?
Polio RdRp inh: 104; MbtI inh: -4; MenB inh: 3

How did Cc1ccccc1CN(C)CC(=O)Nc1ccccc1F do in these assays?
Polio RdRp inh: 102; MbtI inh: 1; MenB inh: -1

Results for CCOC(=O)c1c(N)sc(N)c1C(=O)OCC ?
Polio RdRp inh: 98; MbtI inh: 97*; MenB inh: 1

How did O=C(CCCn1sc2ccccc2c1=O)Nc1ccccc1F do in these assays?
Polio RdRp inh: 101; MbtI inh: -5; MenB inh: 0

Results for CCn1c(-c2ccc3c(c2)OCCO3)cnc1SCC(=O)NC(=O)NCc1ccco1 ?
Polio RdRp inh: 99; MbtI inh: 12; MenB inh: -31

Results for S=c1[nH]ncn1/N=C/c1ccccc1 ?
Polio RdRp inh: 100; MbtI inh: 86*; MenB inh: 8

How did CCN(CC)CCNC(=O)c1ccc2c(=O)n3nc(Nc4ccccc4)sc3nc2c1 do in these assays?
Polio RdRp inh: 81*

How did Nc1nc(N)c2[nH]c(C3CCCCC3)nc2n1 do in these assays?
Polio RdRp inh: 79*; MbtI inh: 79; MenB inh: -6

How did COc1ccc2c(c1)Cc1sc(NC(=O)c3cccc(F)c3)nc1-2 do in these assays?
Polio RdRp inh: 90

Results for O=C(O)C(CO)c1ccccc1 (centres undefined) ?
Polio RdRp inh: 98; MbtI inh: 0; MenB inh: 26*

Results for COCc1nnc(NC(=O)C2CCN(C(=O)c3ccco3)CC2)s1 ?
Polio RdRp inh: 93; MbtI inh: 92*; MenB inh: -2

Results for CCOC(=O)c1c(NC(=O)c2ccc(S(=O)(=O)N(CCOC)CCOC)cc2)sc2c1CC(C)(C)NC2(C)C ?
Polio RdRp inh: 83*

Results for O=C(CC(c1ccc(F)cc1)c1ccco1)N1CCCCC1 (centres undefined) ?
MbtI inh: -11

Results for COC(=O)c1cn(CC(=O)NC2CCCCCC2)c2ccccc12 ?
Polio RdRp inh: 100; MbtI inh: -1; MenB inh: 31*

How did COC(=O)c1cnc(NC2CCCCC2)c2ccccc12 do in these assays?
Polio RdRp inh: 99; MbtI inh: 109; MenB inh: -4

How did O=C(CSc1ncc(C(F)(F)F)cc1Cl)N1CCNC1=O do in these assays?
Polio RdRp inh: 104; MbtI inh: 58*; MenB inh: 3

What do the screens show for `Cc1cc2c(=O)[nH]nc(N)c2c(=O)[nH]1`?
Polio RdRp inh: 104; MbtI inh: 0; MenB inh: -16

How did CS(=O)(=O)Cc1ccc(C(=O)Nc2ccnn2C2CCCC2)cc1 do in these assays?
Polio RdRp inh: 107; MbtI inh: 1; MenB inh: 9

What do the screens show for `COC(=O)c1c(-c2ccccc2)csc1N`?
Polio RdRp inh: 94; MbtI inh: 59*; MenB inh: -19

What do the screens show for `O=C(Cn1cnc2ccccc21)NC1CCCC1`?
Polio RdRp inh: 101; MbtI inh: 5; MenB inh: 33*

What do the screens show for `Fc1nc(F)c(F)c(Oc2c(F)c(F)c3c(F)c(F)c(F)c(F)c3c2F)c1F`?
Polio RdRp inh: 103; MbtI inh: -6; MenB inh: -15

What do the screens show for `O=C(CSC1CCCCC1)c1ccccc1F`?
Polio RdRp inh: 99; MbtI inh: 7

What do the screens show for `COc1ccc(-c2nn(C)c3sc(C(=O)NCCN(C)C)cc23)cc1OC`?
Polio RdRp inh: 60*

How did Cc1ccc(C(=O)NC2CC2)cc1N1CCCC1=O do in these assays?
Polio RdRp inh: 102; MbtI inh: -13; MenB inh: 7

Results for COC(=O)c1ccc(C(=O)OC)c(NC(=O)c2cc3nc(-c4ccc(C)cc4)cc(C(F)(F)F)n3n2)c1 ?
Polio RdRp inh: 104

What do the screens show for `COc1cc(C(=O)n2nc(C)c(Sc3ccc(Cl)cc3)c2C)cc(OC)c1OC`?
Polio RdRp inh: 103

Results for c1csc(NC2CCCCC2)n1 ?
Polio RdRp inh: 101

Results for O=C(Cc1n[nH]c(=O)c2ccccc12)Nc1nc(CN2CCOCC2)cs1 ?
MbtI inh: 0; MenB inh: -5

What do the screens show for `Nn1c(Cc2ccccc2)nc2sc3c(c2c1=O)CCCC3`?
Polio RdRp inh: 98; MbtI inh: -3; MenB inh: -7

What do the screens show for `COCCN1C(=O)CC(Sc2ncccc2C(=O)O)C1=O` (centres undefined)?
Polio RdRp inh: 99; MbtI inh: 16; MenB inh: 4

Results for O=C(CCN1C(=O)c2ccccc2C1=O)OCc1ccco1 ?
Polio RdRp inh: 90*; MbtI inh: 0; MenB inh: 1

Compound activity deposited in PubChem BioAssay by ICCB-Longwood Screening Facility, Harvard Medical School.
